How the values were obtained:
[1] = target: 5'-AMP-activated protein kinase catalytic subunit alpha-2 (Homo sapiens) (UniProt P54646); details: at 1 µM
[2] = target: T1, NUAK family SNF1-like kinase 1 (Homo sapiens) (UniProt O60285); details: at 0.1 µM
T1 sequence (whole entry): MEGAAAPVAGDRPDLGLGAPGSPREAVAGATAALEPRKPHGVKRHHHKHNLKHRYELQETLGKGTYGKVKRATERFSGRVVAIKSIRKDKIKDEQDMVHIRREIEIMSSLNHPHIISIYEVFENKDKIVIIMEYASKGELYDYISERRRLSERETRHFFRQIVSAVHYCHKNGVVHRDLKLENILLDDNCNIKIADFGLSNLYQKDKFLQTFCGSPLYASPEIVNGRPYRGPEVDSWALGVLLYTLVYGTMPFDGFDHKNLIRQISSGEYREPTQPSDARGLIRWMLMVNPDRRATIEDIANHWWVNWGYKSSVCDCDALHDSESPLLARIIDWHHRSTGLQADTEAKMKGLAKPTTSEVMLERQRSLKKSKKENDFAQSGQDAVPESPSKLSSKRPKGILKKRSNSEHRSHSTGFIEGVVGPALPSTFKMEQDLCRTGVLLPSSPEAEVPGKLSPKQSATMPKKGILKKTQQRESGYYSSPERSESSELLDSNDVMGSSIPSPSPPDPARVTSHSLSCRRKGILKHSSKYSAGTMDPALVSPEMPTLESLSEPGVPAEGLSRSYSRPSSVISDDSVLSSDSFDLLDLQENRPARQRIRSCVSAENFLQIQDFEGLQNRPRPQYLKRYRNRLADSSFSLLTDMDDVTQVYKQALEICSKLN

[3] = target: T1, NUAK family SNF1-like kinase 1 (Homo sapiens); details: at 1 µM
[4] = target: T2, Serine/threonine-protein kinase BRSK1 (Homo sapiens) (UniProt Q8TDC3); details: at 0.1 µM
T2 sequence (whole entry): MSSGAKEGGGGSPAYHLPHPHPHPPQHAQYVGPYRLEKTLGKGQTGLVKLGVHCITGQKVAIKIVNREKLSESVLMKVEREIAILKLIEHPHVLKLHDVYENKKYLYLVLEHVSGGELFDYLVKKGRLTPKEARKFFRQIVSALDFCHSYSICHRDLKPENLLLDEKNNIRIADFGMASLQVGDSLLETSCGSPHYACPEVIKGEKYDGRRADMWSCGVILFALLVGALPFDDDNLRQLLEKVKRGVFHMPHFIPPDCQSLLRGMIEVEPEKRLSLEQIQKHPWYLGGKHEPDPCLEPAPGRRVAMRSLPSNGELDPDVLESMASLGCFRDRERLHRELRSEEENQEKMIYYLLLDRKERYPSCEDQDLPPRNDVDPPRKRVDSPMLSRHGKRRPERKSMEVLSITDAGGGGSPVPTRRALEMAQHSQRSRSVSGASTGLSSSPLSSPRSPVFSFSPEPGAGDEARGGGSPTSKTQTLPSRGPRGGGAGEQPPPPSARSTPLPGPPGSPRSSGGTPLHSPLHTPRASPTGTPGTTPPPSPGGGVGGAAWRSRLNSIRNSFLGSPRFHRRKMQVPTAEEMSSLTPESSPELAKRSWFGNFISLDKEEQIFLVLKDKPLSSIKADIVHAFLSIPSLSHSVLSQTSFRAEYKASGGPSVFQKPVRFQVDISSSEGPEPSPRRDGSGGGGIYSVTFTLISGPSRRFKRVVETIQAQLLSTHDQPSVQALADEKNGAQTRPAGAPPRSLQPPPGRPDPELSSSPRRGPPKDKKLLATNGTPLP

[5] = target: T2, Serine/threonine-protein kinase BRSK1 (Homo sapiens); details: at 1 µM
[6] = target: T3, Serine/threonine-protein kinase BRSK2 (Homo sapiens) (UniProt Q8IWQ3); details: at 0.1 µM
T3 sequence (whole entry): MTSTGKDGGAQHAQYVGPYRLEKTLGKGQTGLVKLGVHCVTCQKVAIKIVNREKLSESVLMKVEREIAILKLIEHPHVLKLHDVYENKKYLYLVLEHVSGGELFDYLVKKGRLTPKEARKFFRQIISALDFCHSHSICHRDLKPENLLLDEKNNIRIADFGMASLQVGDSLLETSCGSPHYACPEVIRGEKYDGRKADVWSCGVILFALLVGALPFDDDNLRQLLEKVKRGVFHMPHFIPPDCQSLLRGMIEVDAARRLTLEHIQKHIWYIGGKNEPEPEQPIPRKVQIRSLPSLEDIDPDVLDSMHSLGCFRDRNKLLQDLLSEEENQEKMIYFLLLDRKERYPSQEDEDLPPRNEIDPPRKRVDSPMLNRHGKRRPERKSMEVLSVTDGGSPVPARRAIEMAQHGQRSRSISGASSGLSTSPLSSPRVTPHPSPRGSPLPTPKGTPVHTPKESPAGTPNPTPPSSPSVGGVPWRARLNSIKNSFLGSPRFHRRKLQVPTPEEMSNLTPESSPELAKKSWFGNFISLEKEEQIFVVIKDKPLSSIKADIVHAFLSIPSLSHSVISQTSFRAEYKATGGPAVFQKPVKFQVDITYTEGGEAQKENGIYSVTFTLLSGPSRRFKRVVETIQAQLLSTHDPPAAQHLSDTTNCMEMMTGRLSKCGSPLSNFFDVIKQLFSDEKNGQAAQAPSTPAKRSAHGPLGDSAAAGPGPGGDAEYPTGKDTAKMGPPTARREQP

[7] = target: T3, Serine/threonine-protein kinase BRSK2 (Homo sapiens); details: at 1 µM
[8] = target: Calcium/calmodulin-dependent protein kinase type 1D (Homo sapiens) (UniProt Q8IU85); details: at 0.1 µM
[9] = target: Calcium/calmodulin-dependent protein kinase type 1D (Homo sapiens) (UniProt Q8IU85); details: at 1 µM
[10] = target: Calcium/calmodulin-dependent protein kinase type II subunit alpha (Homo sapiens) (UniProt Q9UQM7); details: at 0.1 µM
[11] = target: Calcium/calmodulin-dependent protein kinase type II subunit alpha (Homo sapiens) (UniProt Q9UQM7); details: at 1 µM
[12] = target: Calcium/calmodulin-dependent protein kinase type II subunit delta (Homo sapiens) (UniProt Q13557); details: at 0.1 µM
[13] = target: Calcium/calmodulin-dependent protein kinase type II subunit delta (Homo sapiens) (UniProt Q13557); details: at 1 µM
[14] = target: T4, Calcium/calmodulin-dependent protein kinase type IV (Homo sapiens) (UniProt Q16566); details: at 0.1 µM
T4 sequence (whole entry): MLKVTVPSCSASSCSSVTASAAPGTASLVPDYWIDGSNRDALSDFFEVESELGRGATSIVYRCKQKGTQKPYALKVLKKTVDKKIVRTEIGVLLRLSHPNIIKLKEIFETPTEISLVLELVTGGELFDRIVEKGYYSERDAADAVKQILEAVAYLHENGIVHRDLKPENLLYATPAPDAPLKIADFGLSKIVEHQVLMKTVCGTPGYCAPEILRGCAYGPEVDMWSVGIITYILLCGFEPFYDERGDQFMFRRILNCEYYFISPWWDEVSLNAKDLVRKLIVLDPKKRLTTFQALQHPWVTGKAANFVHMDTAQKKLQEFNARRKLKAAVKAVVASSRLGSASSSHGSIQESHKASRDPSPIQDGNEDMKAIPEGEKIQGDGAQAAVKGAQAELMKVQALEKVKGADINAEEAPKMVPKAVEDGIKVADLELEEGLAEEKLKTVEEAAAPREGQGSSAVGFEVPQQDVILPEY

[15] = target: T4, Calcium/calmodulin-dependent protein kinase type IV (Homo sapiens); details: at 1 µM
[16] = target: T5, Serine/threonine-protein kinase Chk1 (Homo sapiens) (UniProt O14757); details: at 0.1 µM
T5 sequence (whole entry): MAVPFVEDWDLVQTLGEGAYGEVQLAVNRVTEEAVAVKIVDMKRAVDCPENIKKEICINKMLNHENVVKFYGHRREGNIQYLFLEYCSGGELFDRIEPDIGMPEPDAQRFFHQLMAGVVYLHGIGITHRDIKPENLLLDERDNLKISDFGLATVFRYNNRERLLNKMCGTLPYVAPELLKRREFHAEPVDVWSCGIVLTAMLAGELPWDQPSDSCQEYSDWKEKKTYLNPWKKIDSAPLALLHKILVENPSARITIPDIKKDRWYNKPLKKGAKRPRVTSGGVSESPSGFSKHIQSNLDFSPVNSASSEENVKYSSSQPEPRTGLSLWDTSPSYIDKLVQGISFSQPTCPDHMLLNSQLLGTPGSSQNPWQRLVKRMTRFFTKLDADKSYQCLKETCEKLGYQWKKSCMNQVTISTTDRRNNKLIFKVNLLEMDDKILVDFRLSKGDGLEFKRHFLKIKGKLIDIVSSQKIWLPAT

[17] = target: T5, Serine/threonine-protein kinase Chk1 (Homo sapiens); details: at 1 µM
[18] = target: Serine/threonine-protein kinase Chk2 (Homo sapiens) (UniProt O96017); details: at 0.1 µM
[19] = target: Serine/threonine-protein kinase Chk2 (Homo sapiens) (UniProt O96017); details: at 1 µM
[20] = target: Death-associated protein kinase 1 (Homo sapiens) (UniProt P53355); details: at 0.1 µM;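 further: reported figure is the mean inhibition of DAPK1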
Chain of Death-associated protein kinase 1 (Homo sapiens) (P53355 whole entry, looked up): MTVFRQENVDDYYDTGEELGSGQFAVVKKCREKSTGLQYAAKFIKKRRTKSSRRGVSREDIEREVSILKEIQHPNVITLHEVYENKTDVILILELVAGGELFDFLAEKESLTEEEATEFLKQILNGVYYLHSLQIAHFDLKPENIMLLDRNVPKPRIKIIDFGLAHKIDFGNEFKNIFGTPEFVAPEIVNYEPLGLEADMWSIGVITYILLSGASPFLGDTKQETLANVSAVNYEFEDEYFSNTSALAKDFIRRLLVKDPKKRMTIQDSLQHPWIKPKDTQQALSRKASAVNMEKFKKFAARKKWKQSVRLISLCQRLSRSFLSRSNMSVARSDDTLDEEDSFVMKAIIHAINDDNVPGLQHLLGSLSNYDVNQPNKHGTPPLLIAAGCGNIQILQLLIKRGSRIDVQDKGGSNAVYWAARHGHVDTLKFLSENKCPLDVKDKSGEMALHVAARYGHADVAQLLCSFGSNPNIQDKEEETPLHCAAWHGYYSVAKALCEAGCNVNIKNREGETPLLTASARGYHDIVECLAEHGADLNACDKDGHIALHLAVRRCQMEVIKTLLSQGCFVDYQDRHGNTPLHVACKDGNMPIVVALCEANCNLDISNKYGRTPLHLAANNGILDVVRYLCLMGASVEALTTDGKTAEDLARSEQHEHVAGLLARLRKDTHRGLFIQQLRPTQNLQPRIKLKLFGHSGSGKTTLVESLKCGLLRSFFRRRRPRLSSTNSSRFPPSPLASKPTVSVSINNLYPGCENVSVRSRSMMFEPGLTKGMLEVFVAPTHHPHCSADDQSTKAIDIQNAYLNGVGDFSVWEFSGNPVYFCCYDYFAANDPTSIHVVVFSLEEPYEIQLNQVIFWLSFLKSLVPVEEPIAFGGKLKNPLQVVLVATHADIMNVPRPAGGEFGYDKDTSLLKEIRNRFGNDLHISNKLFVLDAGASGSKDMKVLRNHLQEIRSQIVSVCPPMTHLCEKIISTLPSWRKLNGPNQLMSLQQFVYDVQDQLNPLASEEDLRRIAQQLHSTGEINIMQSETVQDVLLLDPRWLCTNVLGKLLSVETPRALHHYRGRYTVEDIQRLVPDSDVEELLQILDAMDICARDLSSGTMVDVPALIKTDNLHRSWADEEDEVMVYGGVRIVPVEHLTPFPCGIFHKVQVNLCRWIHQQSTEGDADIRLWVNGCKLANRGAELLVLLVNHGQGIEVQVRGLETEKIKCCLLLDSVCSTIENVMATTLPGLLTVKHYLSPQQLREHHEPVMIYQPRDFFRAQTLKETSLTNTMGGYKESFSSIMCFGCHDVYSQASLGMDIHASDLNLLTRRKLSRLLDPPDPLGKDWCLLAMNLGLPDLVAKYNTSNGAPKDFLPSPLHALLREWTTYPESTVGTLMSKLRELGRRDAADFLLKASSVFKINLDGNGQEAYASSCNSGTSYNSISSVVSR

Chain of 5'-AMP-activated protein kinase catalytic subunit alpha-2 (Homo sapiens) (P54646 whole entry, looked up): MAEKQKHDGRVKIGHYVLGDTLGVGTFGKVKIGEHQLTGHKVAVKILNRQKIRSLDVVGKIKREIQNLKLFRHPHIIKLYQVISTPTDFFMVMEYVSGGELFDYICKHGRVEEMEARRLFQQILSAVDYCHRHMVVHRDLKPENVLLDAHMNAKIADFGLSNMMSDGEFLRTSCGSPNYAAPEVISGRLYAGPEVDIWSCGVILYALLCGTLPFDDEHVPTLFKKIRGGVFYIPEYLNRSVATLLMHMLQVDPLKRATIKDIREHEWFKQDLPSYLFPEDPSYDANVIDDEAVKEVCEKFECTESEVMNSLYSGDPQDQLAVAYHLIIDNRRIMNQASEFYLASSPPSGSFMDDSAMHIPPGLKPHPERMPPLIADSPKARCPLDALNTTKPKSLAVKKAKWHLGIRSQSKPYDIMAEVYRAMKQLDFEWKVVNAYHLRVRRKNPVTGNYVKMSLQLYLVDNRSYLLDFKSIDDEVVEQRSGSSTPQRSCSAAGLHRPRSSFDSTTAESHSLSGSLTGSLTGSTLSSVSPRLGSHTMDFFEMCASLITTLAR
Chain of Calcium/calmodulin-dependent protein kinase type II subunit alpha (Homo sapiens) (Q9UQM7 whole entry): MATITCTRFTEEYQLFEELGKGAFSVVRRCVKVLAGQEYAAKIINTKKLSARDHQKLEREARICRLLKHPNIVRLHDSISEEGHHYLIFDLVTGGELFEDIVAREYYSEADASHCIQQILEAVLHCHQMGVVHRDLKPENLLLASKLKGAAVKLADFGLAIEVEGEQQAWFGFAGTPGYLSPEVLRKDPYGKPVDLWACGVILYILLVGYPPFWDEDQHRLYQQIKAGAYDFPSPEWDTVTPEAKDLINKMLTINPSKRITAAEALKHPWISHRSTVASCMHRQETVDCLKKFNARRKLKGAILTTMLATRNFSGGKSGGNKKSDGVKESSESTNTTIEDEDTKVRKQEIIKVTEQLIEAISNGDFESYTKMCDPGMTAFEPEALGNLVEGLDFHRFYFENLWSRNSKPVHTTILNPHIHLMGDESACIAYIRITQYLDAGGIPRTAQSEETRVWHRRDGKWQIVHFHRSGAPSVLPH
Chain of Calcium/calmodulin-dependent protein kinase type 1D (Homo sapiens) (Q8IU85 whole entry, looked up): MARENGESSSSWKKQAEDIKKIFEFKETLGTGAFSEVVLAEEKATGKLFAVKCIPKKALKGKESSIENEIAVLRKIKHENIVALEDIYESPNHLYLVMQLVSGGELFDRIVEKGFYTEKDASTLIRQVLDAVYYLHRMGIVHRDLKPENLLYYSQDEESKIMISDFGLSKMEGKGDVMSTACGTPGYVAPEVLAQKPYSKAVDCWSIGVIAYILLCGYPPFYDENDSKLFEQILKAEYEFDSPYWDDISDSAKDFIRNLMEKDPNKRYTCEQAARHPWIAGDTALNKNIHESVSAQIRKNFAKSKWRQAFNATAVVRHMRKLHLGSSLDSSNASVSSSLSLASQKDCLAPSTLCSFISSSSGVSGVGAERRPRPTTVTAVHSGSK
Chain of Serine/threonine-protein kinase Chk2 (Homo sapiens) (O96017 whole entry): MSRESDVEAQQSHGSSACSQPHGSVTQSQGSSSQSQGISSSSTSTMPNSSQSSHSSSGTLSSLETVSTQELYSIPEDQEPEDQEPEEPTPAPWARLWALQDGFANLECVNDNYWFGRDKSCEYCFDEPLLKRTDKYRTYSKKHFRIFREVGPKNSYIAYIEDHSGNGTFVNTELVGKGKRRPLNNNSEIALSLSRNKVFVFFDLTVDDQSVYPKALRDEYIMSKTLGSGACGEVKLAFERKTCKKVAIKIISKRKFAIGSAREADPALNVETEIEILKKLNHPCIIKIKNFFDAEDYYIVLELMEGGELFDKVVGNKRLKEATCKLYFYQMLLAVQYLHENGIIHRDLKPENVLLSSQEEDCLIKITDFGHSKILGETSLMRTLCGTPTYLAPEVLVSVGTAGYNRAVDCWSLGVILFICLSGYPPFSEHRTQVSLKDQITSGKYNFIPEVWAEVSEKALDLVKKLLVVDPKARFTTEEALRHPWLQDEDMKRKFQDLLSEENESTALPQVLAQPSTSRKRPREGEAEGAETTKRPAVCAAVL
Chain of Calcium/calmodulin-dependent protein kinase type II subunit delta (Homo sapiens) (Q13557 whole entry): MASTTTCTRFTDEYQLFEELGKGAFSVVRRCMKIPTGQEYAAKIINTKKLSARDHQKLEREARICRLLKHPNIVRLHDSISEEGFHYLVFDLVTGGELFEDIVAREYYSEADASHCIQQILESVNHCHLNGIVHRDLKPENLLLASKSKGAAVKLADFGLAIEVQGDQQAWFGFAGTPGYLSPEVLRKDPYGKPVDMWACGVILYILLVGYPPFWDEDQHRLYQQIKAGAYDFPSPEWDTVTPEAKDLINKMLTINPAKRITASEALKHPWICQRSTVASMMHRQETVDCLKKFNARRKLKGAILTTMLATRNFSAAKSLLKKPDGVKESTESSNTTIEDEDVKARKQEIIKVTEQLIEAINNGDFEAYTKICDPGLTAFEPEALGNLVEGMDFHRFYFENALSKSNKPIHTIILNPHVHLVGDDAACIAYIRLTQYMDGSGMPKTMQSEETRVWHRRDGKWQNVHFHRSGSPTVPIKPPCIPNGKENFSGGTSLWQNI

Row | SMILES | inhibition [1] | inhibition [2] | inhibition [3] | inhibition [4] | inhibition [5] | inhibition [6] | inhibition [7] | inhibition [8] | inhibition [9] | inhibition [10] | inhibition [11] | inhibition [12] | inhibition [13] | inhibition [14] | inhibition [15] | inhibition [16] | inhibition [17] | inhibition [18] | inhibition [19] | inhibition [20]
1 | O=C(O[C@H]1CN[C@H](C#Cc2cc3ncnc(Nc4ccc(Cc5ccccc5)cc4)c3s2)C1)N1CCOCC1 | 1.84% | -3.65% | -2.64% | 0.3% | 2.86% | 1.6% | 2.92% | -0.64% | -0.69% | 0.64% | -1.9% | 1.04% | -0.85% | -0.04% | -2.21% | 1.79% | 0.1% | 0.28% | 0.95% | 4.84%
2 | COc1cccc(-n2ncc3c(N/N=C/c4ccc(F)cc4)ncnc32)c1 | 3.2% | 6.48% | 16.9% | 1.24% | 12.1% | 5.29% | 17.8% | -0.29% | 1.05% | 3.15% | 3.26% | 3.08% | 3.49% | -2.69% | -2.57% | 2.07% | 5.65% | 2.49% | 3.64% | 4.6%
3 | CC(C)COC(=O)c1ccc2c(c1)/C(=C/Nc1ccc(S(N)(=O)=O)cc1)C(=O)N2 | 36.3% | 29.6% | 75.6% | 5.38% | 38% | 10.1% | 50.1% | 1.82% | 7.89% | 0.26% | 17.5% | 4.43% | 36.7% | 1.85% | 3.51% | 0.91% | 18.1% | -0.46% | 13.5% | -2.01%
4 | CCOc1ccc2c(-c3ccnc(Nc4cccc(C(F)(F)F)c4)n3)cnn2n1 | 2.74% | 2.71% | 7.44% | 1.14% | 4.56% | 3.01% | 2.66% | 1% | 1.1% | 0.19% | -2.29% | 2.41% | 0.44% | 1.94% | -1% | 3.49% | 3.51% | 1.55% | 1.92% | 3.1%
5 | CCN(CC)S(=O)(=O)c1ccc(OC)c(Nc2ncc(-c3ccccc3)o2)c1 | 0.95% | 5.96% | 3.38% | -0.07% | 0.94% | 3.36% | 6.08% | 0.13% | -0.06% | 3.02% | 6.08% | 2.08% | 8.27% | -0.4% | -1.66% | 1.49% | 2.79% | -0.98% | 2.66% | 4%
6 | CCc1nn2ncccc2c1-c1ccnc(NC2CC2)n1 | 2.42% | -1.38% | 1.14% | 3.05% | 1.03% | 1.62% | 4.01% | 1.12% | 2.41% | 2.89% | 3.03% | 2.51% | 4.18% | 3.71% | 2.48% | 2.02% | 2.69% | 1.64% | 3.66% | 3.5%
7 | Fc1ccc(-c2nn3ccccc3c2-c2ccncc2)cc1 | 2.49% | -0.02% | 1.09% | 0.59% | 1.1% | 1.69% | 0.78% | 0.87% | 1.9% | 3.85% | 0.25% | 0.43% | 2.99% | 1.16% | 1.98% | 0.22% | -0.04% | -0.38% | 0.19% | 0.72%

From ChEMBL document CHEMBL1961873, “Compounds: GSK PKIS; Assays: Nanosyn kinase panel” (2012)
